PAFAH1B3 FP inh = PAFAH1B3 enzyme inhibitors, primary screen, biochemical, fluorescence polarization, human. recombinant PAFAH1B3, FP-rhodamine probe. 0.28% of 340,000 active. AID 492972, 2010. inhibition, % at 3.39 µM;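 active = inhibition above the screen-wide average of all tested compounds plus 3 SD, cut at about 25% in these data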;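 note: 0% = enzyme with DMSO only and 100% = wells lacking PAFAH1B3 protein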
Target sequence (Q15102 whole entry, looked up): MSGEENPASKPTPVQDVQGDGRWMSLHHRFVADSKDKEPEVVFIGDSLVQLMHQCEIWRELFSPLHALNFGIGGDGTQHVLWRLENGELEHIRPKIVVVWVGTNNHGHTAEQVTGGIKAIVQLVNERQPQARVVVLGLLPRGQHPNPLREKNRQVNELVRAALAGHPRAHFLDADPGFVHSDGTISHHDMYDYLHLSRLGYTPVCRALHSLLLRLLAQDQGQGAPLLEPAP
HTRA1 inhibitor = HTRA1 serine protease inhibitors, primary screen, biochemical, fluorescence polarization, HTS. Q92743. recombinant HTRA1, FP-rhodamine activity-based probe. inhibition, % at 5.96 µM. 0.5% of 340,000 active. AID 504803, 2011; in the data active = inhibition above about 36%;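 note: 0% = enzyme with DMSO and 100% = wells lacking enzyme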
Target sequence (Q92743 whole entry, looked up): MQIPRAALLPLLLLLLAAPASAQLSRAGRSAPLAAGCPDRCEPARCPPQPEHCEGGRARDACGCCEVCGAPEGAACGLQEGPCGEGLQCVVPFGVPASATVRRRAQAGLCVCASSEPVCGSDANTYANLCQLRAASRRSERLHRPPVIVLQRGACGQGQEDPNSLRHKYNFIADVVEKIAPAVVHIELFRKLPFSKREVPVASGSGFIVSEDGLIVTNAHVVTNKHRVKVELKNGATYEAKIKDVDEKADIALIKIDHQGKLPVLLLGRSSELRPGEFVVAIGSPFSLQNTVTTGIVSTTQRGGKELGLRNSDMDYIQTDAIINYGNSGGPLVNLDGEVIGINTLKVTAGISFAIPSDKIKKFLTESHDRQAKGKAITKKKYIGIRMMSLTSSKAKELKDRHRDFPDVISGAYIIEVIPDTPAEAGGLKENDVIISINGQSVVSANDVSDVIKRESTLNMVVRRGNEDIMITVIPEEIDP
PAFAH1B2 FP inh = PAFAH1B2 enzyme inhibitors, primary screen, biochemical, fluorescence polarization, human; inhibition, % at 3.39 µM; recombinant PAFAH1B2, FP-rhodamine activity probe; Platelet-activating factor acetylhydrolase IB subunit alpha2 (Homo sapiens), P68402; AID 492953, 2010; 1.2% of 340,000 active;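 active = inhibition above the mean of all tested compounds plus 3 SD, cut at about 24% in these data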;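 note: 0% = enzyme with DMSO and 100% = wells lacking PAFAH1B2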
DAGLB inh = DAGLB lipase inhibitors, primary screen, biochemical, fluorescence, HTS. Diacylglycerol lipase-beta (Homo sapiens), Q8NCG7. HEK293T DAGLB membrane lysate, EnzChek fluorogenic substrate. inhibition, % at 5.17 µM. 0.059% of 340,000 active. AID 504411, 2011; in the data active = inhibition above about 34%;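 note: 0% = enzyme with vehicle and 100% = wells lacking enzyme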
PAFAH2 inh = PAFAH2 enzyme inhibitors, primary screen, biochemical, fluorescence polarization, human; Platelet-activating factor acetylhydrolase 2, cytoplasmic (Homo sapiens), Q99487; recombinant PAFAH2, FP-rhodamine activity probe; inhibition, % at 3.39 µM; 0.99% of 340,000 active;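 active = inhibition above the mean over all tested compounds plus 3 SD, cut at about 30% in these data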;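 note: inhibitors block probe labeling of enzyme so polarization drops; 0% = enzyme with DMSO and 100% = wells lacking PAFAH2 protein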
pPAFAH inh = pPAFAH enzyme inhibitors, primary screen, biochemical, fluorescence polarization, human; Platelet-activating factor acetylhydrolase (Homo sapiens), Q13093; recombinant pPAFAH, FP-rhodamine probe fluorescence polarization; inhibition, % at 3.39 µM; 1.5% of 330,000 active; AID 463082, 2010;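 active = inhibition above the mean inhibition across the screen plus 3 SD, cut at about 25% in these data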;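 note: inhibitors block binding of the rhodamine activity-based probe so polarization drops; 0% = enzyme with DMSO and 100% = wells lacking pPAFAH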
Active calls of the source: *; . = no result given. In the library only some 2.8% were active in any assay of this set; here they are far more common.

SMILES	PAFAH1B3 FP inh	HTRA1 inhibitor	PAFAH1B2 FP inh	DAGLB inh	PAFAH2 inh	pPAFAH inh
Cc1ccc(OCC(=O)NC(=S)Nc2ccc(Br)cn2)cc1	8.0	1.9	5.0	-7.2	1.9	3.8
O=C(O)CN1C(=O)/C(=C\c2cccc(OCc3ccc(F)cc3)c2)SC1=S	15.1	-27.0	28.4*	8.5	4.7	.
COc1ccc(C(=O)Nc2ccc(NS(=O)(=O)c3ccccc3)cc2)cc1OC	2.8	-7.8	1.1	0.2	1.9	33.1*
COc1ccc(NS(=O)(=O)c2cccc(C(=O)NCC(c3ccco3)N3CCCC3)c2)cc1 (stereo not drawn)	1.9	-3.6	2.0	2.0	-4.0	17.5
COc1ccc(NS(=O)(=O)c2cc([N+](=O)[O-])ccc2N/N=C\c2c(C)[nH]c3ccccc23)cc1	-1.4	18.3	3.0	0.4	2.8	6.1
CSc1ccccc1NC(=O)c1ccccn1	11.4	-7.8	4.3	-5.4	-3.8	-4.3
COc1cc(/C=C(\CCC(=O)O)c2nc3ccccc3s2)ccc1OCC(=O)Nc1c(Cl)cccc1Cl	5.9	-2.6	66.9*	-0.4	-0.1	5.5
CC(C)C[C@@H](CNCC(=O)[C@H](CC(C)C)NC(=O)c1[nH]cnc1C(=O)N[C@H](CN)CC(C)C)NC(=O)c1nc[nH]c1C(=O)N[C@@H](CC(=O)O)C(=O)O	2.9	7.4	1.4	-1.6	1.1	.
CCCCn1c(N)c(N(CCOC)C(=O)CSCc2cccc(C)c2)c(=O)[nH]c1=O	3.9	-0.1	0.3	0.7	1.1	0.2
Cc1cc(O)c(/C=N/Nc2ccc(Cl)cc2)c(=O)o1	-2.0	4.2	2.2	-0.6	12.3	3.3
CCCn1cc(S(=O)(=O)c2ccc(OC)cc2)c(=O)c2cc(OC)ccc21	4.4	-4.9	1.2	-1.9	0.4	-1.7
O=C(NNC(=S)Nc1cccc(C(F)(F)F)c1)c1ccc(Cl)cc1Cl	12.6	15.1	13.1	8.4	4.3	24.8*
O=C(CCC(=O)c1ccccc1)NC1CCCN(Cc2ccccc2F)C1 (stereo not drawn)	5.5	7.2	-5.3	-2.0	1.1	2.7
COc1cccc(-c2cc(C(F)(F)F)c3c(N)c(C#N)sc3n2)c1	.	.	.	.	.	-0.9
C=CCN=C1CCCc2c1[nH]c1ccc(C)cc21	-1.2	-3.4	-0.1	-0.7	2.4	6.1
CCN1C(=O)/C(=C/C2=Cc3ccccc3OC2C)SC1=S (stereo not drawn)	.	.	.	.	.	-6.9
O=[N+]([O-])c1ccccc1/C=C/C=N/n1c(-c2ccc(Cl)cc2)n[nH]c1=S	3.1	-7.8	-0.3	10.0	3.9	26.9*
CSc1cccc(CN(C)C(=O)C2CCC(=O)N(CCCN3CCCC3=O)C2)c1 (stereo not drawn)	2.3	1.4	-2.2	1.8	-0.3	2.5
CCOC(=O)NC(=O)CSc1nc(-c2ccc(C)c(C)c2)cn1-c1ccccc1	0.3	-38.1	2.9	-7.4	3.4	31.7*
O=C(Nc1nc(-c2ccco2)c(-c2ccco2)s1)c1ccc(F)cc1F	5.2	8.2	1.4	3.8	3.3	.
COC/C=C/C1=CC2=CC(=O)C(C)(OC(=O)c3ccco3)C(=O)C2=CO1 (stereo not drawn)	.	.	.	.	.	52.9*
CC(C)N(C(=O)CSc1nc2ccccc2n1Cc1ccccc1)C(C)C	-0.3	7.8	1.4	-1.2	-8.7	4.4
O=C(CSCc1ccccc1)NNC(=S)Nc1cccc(Cl)c1Cl	9.6	1.2	17.3	9.4	28.6	31.7*
CCCCC1=CC2=CC(=O)C(C)(OC(=O)c3ccco3)C(=O)C2=CO1 (stereo not drawn)	.	.	.	.	.	48.5*
NC(=O)CSc1ccc(Br)cc1	3.1	-0.6	49.6*	1.2	-6.1	0.8
SMILES	PAFAH1B3 FP inh	HTRA1 inhibitor	PAFAH1B2 FP inh	DAGLB inh	PAFAH2 inh	pPAFAH inh
Cc1ccc(C(=O)CN2C(=O)C(=O)N(Cc3ccccc3)C2=O)cc1	0.2	-0.4	26.3*	-1.2	2.0	-0.9
CC(=O)NCC(=O)N(c1ccccc1)C1(C(=O)NC2CCCCC2)CCCCC1	4.5	-3.8	27.6*	-0.1	-3.2	5.0
Cc1noc(C)c1NC(=O)N(C)C[C@H]1Oc2ccc(NC(=O)c3ccncc3)cc2C(=O)N([C@H](C)CO)C[C@@H]1C	9.3	-1.5	8.1	-2.0	7.2	0.9
O=C(COC(=O)c1cccc2ccccc12)Nc1ncc(C(F)(F)F)cc1Cl	-3.7	-12.8	-0.7	-4.5	-0.7	1.9
COc1ccc(CNCC(O)COc2ccc(C(C)(C)c3ccccc3)cc2)cc1 (stereo not drawn)	-3.3	-49.1	11.9	-11.6	1.8	26.4*
Nc1nc(-c2ccc(Br)cc2)cs1	6.1	-8.0	83.4*	-1.7	3.3	8.1
COC/C=C/C1=CC2=CC(=O)C(C)(OC(=O)c3cnc4ccccc4n3)C(=O)C2=CN1c1ccc(OC)cc1 (stereo not drawn)	7.2	31.3	3.8	14.3	14.0	18.6
CC(C)CN(C(=O)COC(=O)CSc1ccc([N+](=O)[O-])cc1)C1CCS(=O)(=O)C1 (stereo not drawn)	5.9	-0.2	24.7*	-2.2	3.4	3.6
O=C(NCC(c1ccco1)N1CCCC1)c1cccc(S(=O)(=O)Nc2ccc(Br)cc2)c1 (stereo not drawn)	6.1	-3.7	4.5	1.9	2.9	28.1*
CCn1c2ccccc2c2cc(NC(=O)COC(=O)c3ccccc3F)ccc21	5.9	-3.0	-1.2	-4.4	2.1	15.3
O=C(O)c1cccc(N2C(=O)CSC2c2ccccc2)c1 (stereo not drawn)	6.2	0.9	27.4*	-1.2	-8.0	2.8
Cc1nc(S/C(=C\c2ccc(OCc3ccccc3Cl)cc2)C(=O)O)n[nH]1	7.1	-2.7	16.6	2.6	27.1	19.0
Cc1nc2cc3ccccc3cc2c(=O)[nH]1	7.0	6.0	-0.1	2.5	0.1	26.5*
COc1ccc2nc(Nc3sc4c(c3C(N)=O)CCCC4)sc2c1	19.1	-5.2	9.7	0.6	-0.4	25.7*
C(=N\Nc1nc(N2CCCCC2)nc(N2CCCCC2)n1)/c1c[nH]c2ccccc12	6.0	4.0	1.8	1.1	-1.5	10.3
Cc1ccc(CN(C)C(=O)C2CCC(=O)N(CC3CCCCC3)C2)o1 (stereo not drawn)	0.7	5.5	0.2	0.3	0.8	0.7
O=C(OCc1ccc(Cl)c(Cl)c1)c1ccc[nH]1	4.3	-25.5	5.5	-0.9	46.6*	-1.6
Cc1noc(C)c1NC(=O)N(C)C[C@@H]1OCc2cnnn2CCCC(=O)N([C@@H](C)CO)C[C@@H]1C	.	0.2	.	-4.6	.	.
CCOc1ncccc1C(=O)OCC(=O)Nc1ncc(C(F)(F)F)cc1Cl	0.5	-1.6	-3.1	1.2	17.0	26.5*
C[C@H]1CN([C@@H](C)CO)C(=O)CCCn2nncc2CO[C@@H]1CN(C)S(=O)(=O)c1ccc(Oc2ccccc2)nc1	.	-5.2	.	0.0	.	.

Screening data as filed in PubChem.
